Screens: PubChem, Broad Institute
EWS-Fli inh: blocks EWS/Fli oncoprotein-driven transcription; inhibition, % at 12.6 µM; A673 NR0B1-luciferase reporter, viability-normalised; 350,000 compounds, 0.67% hits; AID 651661;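 active = mean inhibition of at least 50% after viability correction, with every replicate also passing that limit; inconclusive = mean reaches 50% but only one of two replicates passes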;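 also: firefly luciferase signal divided by Alamar Blue viability fluorescence both relative to DMSO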
TRPM1 prom inh: reduces MITF-dependent TRPM1 promoter luciferase signal | SK-MEL-5 TRPM1 promoter luciferase, 24 h | inhibition, % at 12.5 µM | 330,000 compounds, 0.83% hits;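 active = mean inhibition across replicates of 60% or more, whatever share of single replicates reaches that level; inconclusive = some that reach 60%, reason not given; inactive = mean inhibition across replicates below 60%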
MITF act: MITF TRPM1 promoter activation in melanoma cells; SK-MEL-5 TRPM1-promoter luciferase, 24 h; % of positive control, neutral wells = 0; activation, % at 12.5 µM; 300,000 compounds, 0.75% hits; AID 588334;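 active = mean activation of at least 80% with every replicate also reaching 80%; inconclusive = mean reaches 80% but some replicate falls short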
Wnt bcat act: activators of Wnt/beta-catenin signaling; Wnt/beta-catenin reporter cell assay, activator, plate reader; activation, % at 9.35 µM; 300,000 compounds, 1.2% hits; AID 743398; in the data active = activation above about 30%, passing the limit was not always enough; inconclusive = no clear call, values can overlap the other calls
esBAF inh: SWI/SNF esBAF complex inhibition; mouse ES cells, Bmi1-luciferase knock-in reporter, 24 h; 100% = twice the neutral-well signal; reporter increase, % at 12.5 µM; 350,000 compounds, 2% hits; in the data active = activation above about 40%; inconclusive = no clear call, values can overlap the other calls;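 also: a rise in the Bmi1 reporter signal indicates esBAF inhibition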
PAX8 reporter: PAX8 transcriptional activity inhibition | inhibition, % at 12.6 µM | 360,000 compounds, 1.2% hits | RMG-I TPO-luciferase reporter, SteadyGlo, 24 h | AID 652154;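 active = mean replicate inhibition at least 60% with every replicate also reaching 60%; inconclusive = only one of the two criteria is met; inactive = mean below 60% and not all replicates reaching 60%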;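 also: luciferase light reporting Pax8 driven TPO promoter activity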
Hits are given with their value; 0 = inactive; ? = inconclusive; - = not tested or not shown. A selection: hits, their analogues and other compounds. The true share with any hit is near 4%.

SMILES	EWS-Fli inh	TRPM1 prom inh	MITF act	Wnt bcat act	esBAF inh	PAX8 reporter
COc1ccc(COc2cc(-c3cccc(OC)c3)nc3ccc(NC(=O)c4ccc(OC)cc4)cc23)cc1	0	0	0	0	0	78
C[C@H](CO)N1C[C@H](C)[C@@H](CN(C)C(=O)CCC(F)(F)F)OCCCC[C@H](C)Oc2ccc(NC(=O)CCCN(C)C)cc2C1=O	0	-	-	-	0	0
Cc1ccc(S(=O)(=O)Nc2cc(Cl)c(O)c3ncccc23)cc1	0	0	0	0	0	84
CN1CCN(c2ccc(S(=O)(=O)N3CCCCC3)cc2NC(=O)/C=C/c2ccc(Cl)c([N+](=O)[O-])c2)CC1	0	0	0	0	0	88
CCCNC(=O)[C@@]1(c2ccc([N+](=O)[O-])cc2)CC(=O)N(CC23CC4CC(CC(C4)C2)C3)[C@@H]1c1ccc(CO)cc1I	0	-	-	-	-	104.7
O=C(NCc1ccco1)Nc1ccc(Br)cc1Cl	-	0	91	-	?	-
Oc1ccccc1CNc1cnc2ccccc2c1	0	0	0	0	54	-
COc1ccc(-c2cnc3c(NC=O)cc(-c4cc(OC)c(OC)c(OC)c4)cn23)cc1OC	0	-	-	0	0	0
CCn1c(-c2ccc(N)cc2)nc2ccccc21	0	0	0	0	0	0
CCOc1ccc(OCc2ccc(C(=O)N3CCOCC3)cc2)cc1	-	0	-	-	0	-
CC(C)c1nc(SCC(=O)c2ccc(F)cc2)c2ccccc2n1	0	0	0	0	-	0
CC(=O)Oc1cccc(Nc2ncnc3ccccc23)c1	0	-	-	0	0	0
CCCCCCCCn1ccc(=N)cc1	0	0	-	0	-	0
Cc1ccc(S(=O)(=O)Nc2ccc3c(c2)CC(=O)N([C@H](C)CO)C[C@H](C)[C@@H](CN(C)Cc2ccc(Cl)c(Cl)c2)O3)cc1	0	-	-	-	0	82
O=C(N/N=C(\c1ccccc1)c1ccccn1)c1ccccc1Cl	-	0	0	0	0	72
Cn1c(CCN2CCN(c3ccccn3)CC2)nc2cc(NC(=O)COc3ccc(Cl)cc3)ccc21	-	0	0	0	0	66.8
O=C(Nc1ccc(C(F)(F)F)cc1)Nc1ccc2c(c1)[C@@H]1C[C@H](CC(=O)N3CCc4ccccc4C3)O[C@H](CO)[C@@H]1O2	0	-	-	-	0	108.8
O=C(CSc1ccccc1F)Nc1ccc2c(c1)OCO2	0	0	99	0	0	0
Cc1cc(C(=O)NC2CCCCCCC2)ccc1[N+](=O)[O-]	0	0	-	48.0	66.2	0
C[C@@H]1CCCCO[C@H](CN(C)C(=O)Nc2ccc(C(F)(F)F)cc2)[C@H](C)CN([C@@H](C)CO)C(=O)c2cc(NC(=O)C3CCCCC3)ccc2O1	0	-	-	-	0	0
O=[N+]([O-])c1ccc(Nc2nccc(Cl)n2)cc1	0	-	-	55	-	0
Cc1ccc(NC(=S)Nc2cccc3cnccc23)cc1	0	0	0	0	68.3	0
COc1ccc(S(=O)(=O)N(C)C[C@@H]2OCCCC[C@@H](C)Oc3ccc(NS(=O)(=O)c4ccc(C)cc4)cc3C(=O)N([C@H](C)CO)C[C@@H]2C)cc1	0	-	-	-	0	0
Cc1ccc(-n2c(C)cc(/C=C3\SC(=O)NC3=O)c2C)cc1	0	0	0	0	?	0
CN1C=CC=C/C1=C1/N=C(c2ccccc2)OC1=O	0	0	0	0	0	0
SMILES	EWS-Fli inh	TRPM1 prom inh	MITF act	Wnt bcat act	esBAF inh	PAX8 reporter
COc1cc2c(cc1OC)C(C)N(C(=O)c1nccnc1C(=O)O)CC2 (stereo not drawn)	0	0	-	0	-	0
CSc1ccccc1N=Cc1nc(-c2ccccc2)oc1O	-	0	0	-	52	-
CO[C@H]1CN(C)C(=O)c2ccc(NS(=O)(=O)c3ccc(-c4ccccc4)cc3)cc2OC[C@H](C)NC[C@@H]1C	-	-	-	-	-	0
CCCOc1ccc2ccccc2c1/C=C1\SC(=O)NC1=O	0	0	-	0	0	0
O=S(=O)(c1ccccc1F)N1CC[C@@H]2[C@@H](CO)Nc3ccc(-c4ccccc4)cc3[C@@H]21	0	-	-	-	0	0
Cc1noc(C)c1NC(=O)Nc1ccc2c(c1)C(=O)N([C@@H](C)CO)C[C@@H](C)[C@@H](CN(C)Cc1ccc(C(F)(F)F)cc1)OCCCC[C@H](C)O2	0	-	-	-	0	0
NNC(=O)C(Cc1ccc(O)cc1)N1Cc2ccccc2C1=O (stereo not drawn)	0	0	0	0	0	0
Cc1ccc(C(=O)Nc2cccnc2Cl)cc1Cl	0	0	0	0	54	0
O=C(Nc1cc(Cl)ccc1Cl)c1ccco1	0	0	0	0	0	0
CCCOC1CCCN(C(=O)c2cc(COc3ccc(F)c(F)c3)on2)C1 (stereo not drawn)	-	0	90	0	47	0
CN1CCN(c2ccc(NC(=O)CSc3ccccc3)cc2F)CC1	-	0	-	38	0	0
